# Measured values published in PubChem BioAssay AID504834 (National Center for Advancing Translational Sciences (NCATS), 2011).
# Among all 320,000 compounds or so, about 22,000 (6.9%) were called active. About 27% were inconclusive and are not listed. Only a selection was taken, and actives are over-represented in it overall. A number with no mark means an inactive call. The call rests on the fitted dose curve; in most records, active means well fitted inhibition curve with a large enough effect; inconclusive means small, poorly fitted or top-dose-only effect, or another doubt; inactive means no such curve, though single readings can be large or run the other way.
# Test: Primary qHTS for delayed death inhibitors of the malarial parasite plastid, 96 hour incubation
# Conditions: P. falciparum luciferase reporter growth; series mostly up to 28.7 µM; activity change, negative = inhibition: at the top concentration
# How it was run: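 Compounds incubated with erythrocytes infected by luciferase-expressing P. falciparum (2% hematocrit, 0.05% parasitemia final) for 96 hours, 37 C in 5% CO2. Growth inhibition scored as decreased luciferase luminescence.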
# On the % scale 0 is the no-effect control and ±100 the full control effect; potency means the concentration at half of the fitted maximal effect.
Structure (SMILES),"activity change, negative = inhibition [%]",Potency
COc1cccc(CNS(=O)(=O)c2ccc3c(c2)N(C(C)=O)CCS3)c1,16.7,–
CC1=C(C(N)=O)C(c2ccc(F)cc2)n2nc(CCCO)nc2N1 (stereo unspecified),28.2,–
N#Cc1ccc(-c2ccc(F)cc2)nc1Sc1ccccc1,-5.08,–
Cc1cccc(C)c1NC(=S)N1CCCCCC1,20.3,–
Cc1cc(C)n2nc(SCC(=O)NC(=O)NCc3ccco3)nc2n1,2.98,–
O=C(O)c1cccc(N=NN2CCCCCC2)c1,49.7,–
Nc1nnn(CC(=O)N/N=C/c2ccccc2)n1,5.79,–
O=C(OC1CCOC1=O)c1cccc(S(=O)(=O)Nc2ccc(F)cc2)c1 (stereo unspecified),-31.8,–
O=C(O)C(c1ccccc1)C1(O)CCCCC1 (stereo unspecified),37.9,–
CCCCn1c(N)c(N(CCOC)C(=O)c2oc3ccc(OC)cc3c2C)c(=O)[nH]c1=O,0.114,–
CCN1C(=NCCc2cccnc2)N[C@@H](c2ccccc2)[C@H](C(=O)OC)[C@H]1C,–,7.38 µM (active)
Cc1ccc(OCc2n[nH]c(=S)n2-c2ccccc2)cc1,31.5,–
COCc1c(C(=O)N/N=C(\C)c2ccncc2)nnn1-c1nonc1N,-3.74,–
COc1cccc(/C=N/Nc2cc(C)nc(-c3ccccc3O)n2)c1O,–,0.37 µM (active)
COC(=O)c1ccc(COC(=O)CNC(=O)c2cccc(OC)c2)o1,5.51,–
Cn1c(=O)c2c(n(Cc3ccccc3)c1=O)NC(=O)C2CC(=O)N1CCc2ccccc2C1 (stereo unspecified),–,11.7 µM (active)
Cc1noc(C)c1S(=O)(=O)N(CC(=O)NCc1ccc(Cl)cc1)c1ccc2c(c1)OCO2,-22.2,–
Cc1ccnc(NC(=O)CCNS(=O)(=O)c2ccc(C)c(C)c2)c1,253,–
Cn1c(=O)c2c(nc(NCc3ccccc3)n2CC(N)=O)n(C)c1=O,23.9,–
CC(=O)Nc1cccc(NC(=O)c2ccc3c(c2)CCN3S(C)(=O)=O)c1,-3.65,–
Cc1ccc(N=C2SCCCN2C(=O)c2cccc(N3C(=O)CCC3=O)c2)cc1Cl,-0.425,–
CC1=NN(C(=O)CCCc2ccccc2)C(O)(C(F)(F)F)C1 (stereo unspecified),-30.7,–

Structure (SMILES),"activity change, negative = inhibition [%]",Potency
CCN(CC)CCCNC(=O)c1c(O)c2cc(F)cc3c2n(c1=O)C(C)CC3 (stereo unspecified),63.5,–
Cc1ccc2nc(C)c3c(c2c1)N(c1ccccc1)CC3,–,6.57 µM (active)
COC(=O)c1c(NC(=O)C(=O)N2CCCCC2)sc2c1CC(C)(C)OC2,-9.87,–
COc1ccccc1CCC(=O)NNC(=O)c1ccncc1,-3.56,–
O=c1c2ccccc2cnn1Cc1n[nH]c(=S)n1-c1ccccc1F,24.1,–
CCCCCNC(=O)c1cccnc1SCC(=O)Nc1ccccc1OC,60.2,–
Cc1ccc(C)c(NC(=O)C(OC(=O)c2ccc(C)s2)c2ccccc2)c1 (stereo unspecified),–,2.94 µM (active)
COc1ccnc2c1c(=O)n(Cc1cccc(F)c1)c(=O)n2C,-18.2,–
CN(C)CCCN=Cc1c(O)n(Cc2ccco2)c(=O)[nH]c1=O,-6.3,–
COc1ccccc1C(=O)NCCn1cc(SCC(=O)NCc2ccco2)c2ccccc21,61.9,–
COCC1CCCN(C(=O)c2ccc3oc(C(C)C)nc3c2)C1 (stereo unspecified),-11.9,–
CC(C)CN(C(=O)c1cccc(S(=O)(=O)N2CCCCC2)c1)C1CCS(=O)(=O)C1 (stereo unspecified),24.2,–
CCOc1ccccc1NC(=O)CCc1nnc2ccc(NCc3ccco3)nn12,–,8.28 µM (active)
CCOc1ccc(NC(=O)CCC(=O)N/N=C/c2ccc([N+](=O)[O-])s2)cc1,–,4.15 µM (active)
CN=c1scc(-c2cc(OC)ccc2OC)n1/N=C/c1c(C)[nH]c2ccccc12,–,6.57 µM (active)
O=C(NCCN1CCOC1=O)C1CCC(=O)N(CCc2ccc(Cl)cc2)C1 (stereo unspecified),-21.2,–
Cc1ccc(-c2cc(C(=O)NCc3cn(C)nc3C)c3cc(Br)ccc3n2)cc1,–,13.1 µM (active)
COC(=O)CN1C(=O)C(C)(C)Oc2ccc(C(=O)Nc3cccc(OC)c3)cc21,7.01,–
O=C(COc1ccc(Cl)cc1Cl)N/N=C/c1ccccn1,-9.1,–
Oc1ccccc1C1=NN(c2ccccc2)C(c2ccccc2)C1 (stereo unspecified),–,1.65 µM (active)
CC(=O)c1c(N2CCOCC2)nc(=S)n(Cc2ccccc2)c1C,–,0.329 µM (active)
Cc1ccc(C)c(NC(=O)CN(C)C(=O)c2ccc3ncsc3c2)c1,0,–

Structure (SMILES),"activity change, negative = inhibition [%]",Potency
CCOc1ccc(NC(=O)COc2ccc(S(=O)(=O)N3CCCC3)cc2)cc1,-2.81,–
O=C(Cc1nc2ccccc2[nH]c1=O)c1ccc(Cl)cc1,141,–
COc1ccc(-c2cc3ncccc3cn2)cc1,235,–
CCOC(=O)Cc1csc(NC(=O)Nc2ccccc2)n1,7.05,–
O=C(NCCC1=CCCCC1)c1ccc(-n2cncn2)cc1,191,–
C/C=C(/C)C(=O)Nc1cccc(C2=NOC3(C2)C[C@@H](C(N)=O)N(C(=O)C2(C)CC2)C3)c1 (stereo partly specified),70.1,–
O=C(CSc1ncccn1)N1CCCC1,0.0556,–
CC(=O)Nc1nc2c(s1)C(=O)NCC(C)(C)C2,1.08,–
Nc1c(C(=O)NCc2ccccc2)sc2nc3c(cc12)C(=O)CCC3,84.8,–
COc1cccc(N(CC(=O)NCc2ccccc2)C(=O)CCC(=O)Nc2nccs2)c1,-3.46,–
COC(=O)COc1ccc2c(c1C)O/C(=C\c1ccco1)C2=O,86.9,–
CCCCN(C)CCCNC(=O)c1cc(-c2cccs2)nc2ccccc12,-14,–
O=C(/C=C\c1cn(-c2ccccc2)nc1-c1cccs1)N1CCOCC1,–,10.4 µM (active)
Cc1cccc(NC(=O)c2cc(S(=O)(=O)N3CCC4(CC3)OCCO4)ccc2F)c1,23.8,–
CCCc1c(C(=O)Nc2ccc(F)cc2)cnn1-c1ccccc1,-24.3,–
COc1ccc(CNC(=O)C(c2ccc(O)cc2)N(Cc2ccco2)C(=O)c2snc(C(N)=O)c2N)cc1 (stereo unspecified),-9.26,–
O=C(CN(Cc1ccc(Br)cc1)S(=O)(=O)c1ccccc1)NCc1ccncc1,16.3,–
CNS(=O)(=O)c1cccc(C(=O)OCCCC(=O)c2ccccc2)c1,-12.1,–
Cc1ccc(C)c(S(=O)(=O)N2CCN(C(=O)Nc3ccccc3)CC2)c1,37.2,–
Cc1cc(=O)oc2cc(OC(C)C(=O)NCCc3ccc(S(N)(=O)=O)cc3)ccc12 (stereo unspecified),2.05,–
CCOc1ccc(C(CC(=O)O)NC(=O)C23CC4CC(CC(C4)C2)C3)cc1OC (stereo unspecified),21.1,–
Cc1cccc(N2CC(C)Cn3c2nc2c3c(=O)n(CC(=O)OCc3ccccc3)c(=O)n2C)c1 (stereo unspecified),–,11.7 µM (active)
